Screens (PubChem)
GLP1R cytotox: qHTS of GLP-1 Receptor Inverse Agonists: Cytotox Screen | 410,000 tested, 0.13% active | AID 624418, 2012 | Potency, µM (top dose mostly 38.3 µM), without a hit: top-dose activity change, negative = inhibition, hits mostly inhibitors | HEK293 cAMP-luciferase reporter cells, luminescence, 24 h;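 further: loss of luciferase light is scored as toxicity; on the % scale 0 is the no-effect control and ±100 the full control effect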
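MLSMR compounds, 24 hr on cells at 37 deg C/5% CO2; luminescence after luciferase reagent (12 min RT). Inhibition counted as the undesired cytotoxic outcome.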
PTHR1 ag: qHTS for PTHR1 Agonists: Primary Screen. Parathyroid hormone/parathyroid hormone-related peptide receptor (Homo sapiens), Q03431. HEK293 GP2 PTHR1 cells, GloSensor cAMP luminescence, 1 h. Potency, µM (titrated, usually from 115 µM), without a hit: at the top dose activation, most hits filed as activators. 410,000 tested, 0.075% active; further: nearly all actives have a fitted effect of over 55% in size
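HEK-293-derived GP2 cells expressing PTHR1 and a GloSensor cAMP reporter, 3,000/well, plated overnight, given luciferin plus IBMX (each 0.5 mM as added) for 1 h at 37 °C, then compound for 1 h at 37 °C. Luminescence was read after 15 min at room temperature.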
GLP1R ag: qHTS of GLP-1 Receptor Agonists. HEK293 GLP-1R CRE-luciferase, luminescence, 4-6 h; cells express a hypersensitive GLP-1R form. 380,000 tested, 0.007% active. Glucagon-like peptide 1 receptor (Homo sapiens), P43220. Potency, µM (doses to about 45.6 µM), inactives show at the top dose activation, hits mostly activators; further: % of control where 0% means no effect
Target sequence (P43220 whole entry, looked up): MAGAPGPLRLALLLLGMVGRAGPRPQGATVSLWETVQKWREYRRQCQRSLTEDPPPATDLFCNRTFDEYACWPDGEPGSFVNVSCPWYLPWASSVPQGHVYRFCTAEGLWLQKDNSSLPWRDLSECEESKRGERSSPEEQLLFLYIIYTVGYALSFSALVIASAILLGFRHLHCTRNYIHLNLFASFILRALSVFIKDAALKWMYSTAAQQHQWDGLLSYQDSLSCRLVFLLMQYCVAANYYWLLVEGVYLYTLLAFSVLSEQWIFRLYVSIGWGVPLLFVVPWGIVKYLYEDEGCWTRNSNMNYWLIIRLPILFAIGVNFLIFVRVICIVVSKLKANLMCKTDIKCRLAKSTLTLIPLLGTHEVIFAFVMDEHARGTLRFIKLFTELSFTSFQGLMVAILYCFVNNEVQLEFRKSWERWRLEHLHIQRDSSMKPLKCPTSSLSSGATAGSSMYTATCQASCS
GLP-1R inv ag: qHTS of GLP-1 Receptor Inverse Agonists (Inhibition Mode). HEK293 GLP-1R CRE-luciferase, luminescence, 24 h; GLP-1R form is constitutively active. Glucagon-like peptide 1 receptor (Homo sapiens), P43220. 410,000 tested, 1.6% active. Potency, µM (titrated, usually from 38.3 µM), without a hit: top-dose activity change, negative = inhibition, most hits filed as inhibitors. AID 624417, 2012; further: on the % scale 0 is the no-effect control and ±100 the full control effect; nearly all actives have a fitted effect of over 55% in size
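GLP-1R inverse agonism mode: basal reporter luminescence in engineered HEK293 cells measured after one day of compound exposure at 37 deg C, with a 12 min room-temperature detection step.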
The depositor's hits bear a star; i = inactive; ? = inconclusive; . = not tested or not shown; [ ] = dose if it differs, or a comment. In the library only some 1.7% were active in any assay of this set; here they are far more common. The call rests on the fitted dose curve; in most records, active means well fitted curve in the direction sought with a large enough effect; inconclusive means small, poorly fitted or top-dose-only effect, or another doubt; inactive means no such curve, though single readings can be large; an effect the other way counts as inactive or inconclusive. Potency means the concentration at half of the fitted maximal effect.

SMILES	GLP1R cytotox	PTHR1 ag	GLP1R ag	GLP-1R inv ag
CN(C)c1cc[n+](Cc2c(Cl)cccc2Cl)cc1	-5%	i	0%	0%
O=[N+]([O-])c1cccc(C2NCC(c3ccccc3Cl)c3c2[nH]c2ccccc32)c1 (configuration not stated)	-3%[7.66 µM]	-13%	-5%	?
CC(=O)c1ccc(-c2cccc([C@H]3[C@@H]4C=CC[C@@H](C)[C@@H]4C(=O)N3Cc3ccccc3)c2)cc1	-1%	-1%	5%	10µM*
COc1ccc(CNC(=O)CCc2ccc(S(=O)(=O)N3CCCCCC3)cc2)cc1	3%	-25%	4%	-25%
CC(C)N(C(=O)CSc1nc2ccccc2n1Cc1ccc(F)cc1)C(C)C	?	-8%	4%	2.8µM*
COC(=O)CNC(c1ccccc1Cl)c1cc(Br)ccc1NS(=O)(=O)c1ccc(C)cc1 (configuration not stated)	3%	i	-18%	3.5µM*
CC(C)CN(C(=O)COC(=O)c1ccccn1)c1c(N)n(Cc2ccccc2)c(=O)[nH]c1=O	4%	-12%	-1%	10%
CCN1CCN(c2cc(C)c3cc(NC(=O)c4ccc5c(c4)OCO5)ccc3n2)CC1	?	-6%	-1%	10%
O=C(c1cc2ccc([N+](=O)[O-])cc2oc1=O)N1CCOCC1	-28%	i	0%	3%
C#CC1(OC(C)=O)CCC2C3CCC4=CC(OC(C)=O)CCC4C3CCC21C (configuration not stated)	.	.	1%	.
Cc1ccc(S(=O)(=O)N2CCN(C(=O)c3c(C)nn(-c4ccccc4)c3Cl)CC2)cc1	16%	i	-1%	-8%
CCOc1ccc2nc(CN3CCN(Cc4ccsc4)C(CCO)C3)ccc2c1 (configuration not stated)	3%	-20%	-1%	-23%
Fc1ccccc1C1c2cccn2CCN1C(=S)Nc1cccc(Br)c1 (configuration not stated)	-1%	i	-1%	-8%
O=C(c1cc2sccc2n1Cc1ccccc1)N1CCCc2ccccc21	-3%	i	0%	10µM*
O=C(Nc1ccc2c(c1)OCCO2)c1cccc(Cl)c1Cl	-12%	-21%	-2%	11µM*
Cc1ccccc1CNC(=O)c1oc2c(c1C)-c1nn(Cc3ccc(Cl)cc3)cc1CC2	1%	-30%	.	10µM*
CCOC(=O)C1(N(CC)CC)Sc2cc(C)ccc2NC1=O (configuration not stated)	?	i	4%	6.3µM*
COc1ccc(C(=O)NC(C)c2nnc(SCC(=O)NC3CCCC3)n2C)cc1 (configuration not stated)	2%	i	8%	-13%
O=c1cc2c(nn1Cc1ccccc1Cl)-c1ccccc1CC2	-5%	-6%[57.5 µM]	?	10µM*
CCN(CC)CCCNC(=O)c1oc2ccc(S(=O)(=O)N3CC(C)CC(C)C3)cc2c1C (configuration not stated)	?	i	12%	1.4µM*
CCOC(=O)C1(Cc2ccc(OC)cc2)CCN(C(=O)c2ccoc2C)CC1	1%	-42%	-6%	?
CCc1ccc(NC(=O)NCC2CCN(Cc3cccc(Cl)c3)CC2)cc1	-18%	i	-8%	13µM*
Oc1ccc(NCc2ccc(OCc3ccccc3)cc2)cc1	?	?	24%	135%
Cc1ccc(CNC(=O)c2c(-c3ccccc3)sc3ccccc23)o1	7%	-48%	9%	5µM*
CCOC(=O)c1csc(NC(=O)C2=COCCO2)n1	-11%	-43%	-4%	-30%
Cc1ccc(-c2c(C(=O)N/N=C/c3ccc4c(c3)OCO4)nnn2-c2nonc2N)cc1	?	-8%	4%	10µM*
CCC(C)N=CC1=C(O)CC(c2ccccc2)CC1=O (configuration not stated)	4%	i	-8%	-13%
COc1cccc(-c2sc3ccc(OC)cc3c2-c2ccc(OCCN3CCCC3)cc2)c1	5%	i	6%	?
O=C1c2ccccc2NC(c2ccc(Cl)cc2Cl)N1Cc1ccccc1 (configuration not stated)	-14%	-3%	-15%	7.1µM*
